# Values without a mark were called inactive. Unless noted, how the calls were made is not given here.
# Molecular target: Homeobox protein Hox-A13 (Mus musculus) (UniProt Q62424)
# Test: disruptors of Hoxa13 oligonucleotide interaction – biochemical, fluorescence polarization, labeled oligonucleotide, primary screen (AID 1185)
# Conditions: Hoxa13:DNA binding, 15 min, higher = more signal, called active from +8 up or from −8 down
# Homeobox protein Hox-A13 (Mus musculus), sequence (Q62424 whole entry, looked up): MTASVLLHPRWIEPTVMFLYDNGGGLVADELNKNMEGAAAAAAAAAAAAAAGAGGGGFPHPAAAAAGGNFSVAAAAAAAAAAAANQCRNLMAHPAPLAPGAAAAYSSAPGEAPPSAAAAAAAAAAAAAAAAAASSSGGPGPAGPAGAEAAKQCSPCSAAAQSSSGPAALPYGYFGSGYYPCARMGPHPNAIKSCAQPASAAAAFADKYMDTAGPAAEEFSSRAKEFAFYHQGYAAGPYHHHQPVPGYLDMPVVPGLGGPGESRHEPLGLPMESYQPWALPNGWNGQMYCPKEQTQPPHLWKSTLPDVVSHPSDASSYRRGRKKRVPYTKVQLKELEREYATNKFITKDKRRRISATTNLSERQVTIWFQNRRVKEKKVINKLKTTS
row,Compound,z-score
1,O=C1NC(=O)C2C1C=CC(C(O)C=Cc1ccc([N+](=O)[O-])cc1)N2Nc1ccccn1 (stereo not given),-1.88
2,COc1cc(Cc2cc3c(c(CCc4ccccc4)n2)[Si](C(C)C)(C(C)C)OC3)cc(OC)c1OC,-3.47
3,CCCCCCc1nc(-c2cc(C)c(OC)c(C)c2)cc2c1[Si](C(C)C)(C(C)C)O[C@H]2c1ccccc1,-1.91
4,CO[C@H]1COC(=O)[C@H](C)COC(=O)[C@H](Cc2ccccc2)NC(=O)CC=C[C@H]1C,0.57
5,CO[C@H]1COC(=O)CC=C[C@@H](C)COC(=O)[C@@H](C)NC(=O)CC=C[C@@H]1C,0.382
6,COC(=O)[C@@]1(Cc2ccccc2CN=[N+]=[N-])N=C(c2ccc(OCCCO)cc2)O[C@H]1c1ccccc1N=[N+]=[N-],0.683
7,C#CCNC(/C=C/c1ccccc1)CO (stereo not given),-1.21
8,CO[C@H]1COC(=O)CC=C[C@H](C)COC(=O)[C@@H](OCc2ccccc2)C=C[C@@H]1C,1.89
9,C[N+](C)(C)CCCCNC(=O)[C@H]1C[C@H]2C(=O)NCC(=O)N2[C@H]1c1cccc(OCCO)c1,-2.52
10,O=C1O[C@@H](c2ccccc2)[C@@H](c2ccccc2)N2[C@@H](c3ccc(OCCO)cc3)[C@]3(C(=O)Nc4ccc(C#CCCO)cc43)[C@@H](C(=O)N3CCN(c4ncccn4)CC3)[C@H]12,-0.282
11,C=C(C)[C@@H]1CC=C(C(O)C2C=CC3C(=O)NC(=O)C3N2Nc2ccccn2)CC1 (stereo not given in full),-3.65

# Test system: not listed separately
# Test: blockers of DNA damage checkpoint Chk1 activation – imaging, HeLa, hydroxyurea, phospho-Chk1 antibody, percent positive cells, primary screen (AID 1186)
# Conditions: hydroxyurea-induced phospho-Chk1 immunofluorescence imaging, higher = more signal
row,Compound,z-score
1,CC(C)N1CC=CC23O[C@@H]4/C=C\CCCOC(=O)C4[C@H]2C(=O)N(CCCCCO)[C@@H]3C1=O (stereo not given in full),-0.261
2,[N-]=[N+]=NCc1ccccc1C[C@@]1(C(=O)O)N=C(c2ccc(OCCCO)cc2)O[C@@H]1c1ccccc1N=[N+]=[N-],-1.08
3,CC(c1ccccc1)C(O)C1C=CC2C(=O)N(C)C(=O)C2N1N(c1ccccc1)c1ccccc1 (stereo not given),0.75
4,COc1ccc(CCN2C(=O)[C@@]3(c4ccc([N+](=O)[O-])cc4)CC(=O)N(CC45CC6CC(CC(C6)C4)C5)[C@@H]3c3ccc(CO)cc32)cc1,0.33
5,O=C1C[C@@](C(=O)NCCN2CCOCC2)(c2ccc([N+](=O)[O-])cc2)[C@@H](c2ccc(CO)cc2)N1C1CCCCC1,-0.0132
6,CCOC(=O)C[C@H]1[C@H](OC(=O)Cc2ccc3c(c2)OCO3)[C@@H](NC(=O)CC(C)C)c2cc(OCCCO)ccc2N1C(=O)c1ccccc1,-0.398
7,Cc1ccc(S[C@]2(C(=O)O)CC(=O)N(Cc3ccccc3)[C@@H]2c2ccc(CO)cc2)cc1,-0.947
8,Cc1ccc(S[C@]2(C(=O)NC(C)C)CC(=O)N(Cc3cc(C(F)(F)F)cc(C(F)(F)F)c3)[C@@H]2c2ccc(CO)cc2I)cc1,0.392
9,C=C(CCCC)/C(=C/C[C@@H](OC(=O)c1ccncc1)c1ccc(CO)o1)c1cnc2ccccc2c1,0.222
10,CN(C)c1ccc(C(O)C2C=CC3C(=O)NC(=O)C3N2Nc2ccc(Cl)cc2Cl)cc1 (stereo not given),-0.0923
11,CC(C)(C)OC(=O)CC[C@]1(C(=O)NCCN2CCOCC2)N=C(c2ccc(OCCCO)cc2)O[C@H]1c1ccccc1CN=[N+]=[N-],-0.593
12,COc1cc2c(cc1OC)CN(C(=O)[C@H]1[C@@H]3C(=O)O[C@@H](c4ccccc4)[C@@H](c4ccccc4)N3[C@@H](c3ccc(O)cc3)[C@]13C(=O)Nc1ccc(C#CC4(O)CCCCCC4)cc13)CC2,-0.0159
13,Cc1ccc(N2C(=O)c3ccccc3[C@](C)(C(=O)NCC(C)C)[C@@H]2c2ccc(CO)cc2)nc1,0.341
14,CCOC(=O)C[C@H]1[C@H](OC(=O)c2ccccc2-c2ccccc2)[C@@H](NC(=O)c2ccc(-c3ccccc3)cc2)c2cc(OCCCO)ccc2N1C(=O)Cc1ccc(OC)cc1,0.663
15,C=CCN1C(=O)[C@@]2(O[C@@H](CCn3cc([C@H](O)c4ccccc4)nn3)[C@H]([Si](C)(C)c3ccc(OC)cc3)[C@H]2C)c2cc(N3CCOC3=O)ccc21,-1.49
16,C=CCOC(=O)[C@@H]1[C@H]2C(=O)O[C@H](c3ccccc3)[C@H](c3ccccc3)N2[C@H](c2ccc(OCCOC(=O)[C@H]3C[C@H]4C(=O)N5CCC[C@H]5C(=O)N4[C@H]3c3ccc(O)cc3)cc2)[C@@]12C(=O)Nc1ccccc12,0.458
17,O=C1NC(=O)C2C1C=CC(C(O)C=Cc1ccc([N+](=O)[O-])cc1)N2Nc1ccccn1 (stereo not given),-0.746
18,COc1cc(Cc2cc3c(c(CCc4ccccc4)n2)[Si](C(C)C)(C(C)C)OC3)cc(OC)c1OC,-0.0504
19,CCCCCCc1nc(-c2cc(C)c(OC)c(C)c2)cc2c1[Si](C(C)C)(C(C)C)O[C@H]2c1ccccc1,0.0883
20,COC(=O)[C@@]1(Cc2ccccc2CN=[N+]=[N-])N=C(c2ccc(OCCCO)cc2)O[C@H]1c1ccccc1N=[N+]=[N-],0.0586
21,C#CCNC(/C=C/c1ccccc1)CO (stereo not given),0.0357
22,C[N+](C)(C)CCCCNC(=O)[C@H]1C[C@H]2C(=O)NCC(=O)N2[C@H]1c1cccc(OCCO)c1,0.0452
23,O=C1O[C@@H](c2ccccc2)[C@@H](c2ccccc2)N2[C@@H](c3ccc(OCCO)cc3)[C@]3(C(=O)Nc4ccc(C#CCCO)cc43)[C@@H](C(=O)N3CCN(c4ncccn4)CC3)[C@H]12,0.396
24,C=C(C)[C@@H]1CC=C(C(O)C2C=CC3C(=O)NC(=O)C3N2Nc2ccccn2)CC1 (stereo not given in full),0.129
